# Experimental data as given in PubChem BioAssay (NCATS).
# Values joined by “and” are separate entries in the source; they are usually repeats but may differ in a detail not shown here. Equal values may be shown once. Records with an inconclusive call do not appear. Entries that show only a call come without a potency. Where a structure was tested more than once in an assay, its records may differ in their call. Active and inactive are the calls of the source. Unless noted, calls follow the shape of the dose curve; as a rule, active = well fitted curve in the direction sought with a large enough effect; inconclusive = small, poorly fitted or top-dose-only effect, or another doubt; inactive = no such curve, though single readings can be large; an effect the other way counts as inactive or inconclusive.
# Experiments:
# [1] = target: Cytochrome P450 3A4 (Homo sapiens) (UniProt P08684); assay: qHTS Assay for Inhibitors and Substrates of Cytochrome P450 3A4 (AID 884); also: nearly all actives have a fitted effect of over 50% in size; also: potency is read from the fitted curve at half-maximal effect
# How it was run: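 20 nM human CYP3A4 with 25 uM Luciferin-PPXE (at KM) in 200 mM KPO4, preincubated 10 min with compound; NADPH regeneration started a 60 min RT reaction. Luciferin detected by luminescence, normalized to 57 uM ketoconazole as full inhibition.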
# [2] = target: Cytochrome P450 2C9 (Homo sapiens) (UniProt P11712); assay: qHTS Assay for Inhibitors and Substrates of Cytochrome P450 2C9 (AID 883); also: nearly all actives have a fitted effect of over 60% in size; also: potency is read from the fitted curve at half-maximal effect
# How it was run: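 Human CYP2C9 (10nM) with Luciferin-H at 100uM (its KM) in 25mM KPO4; compound preincubated 10 min at 37C, then NADPH regeneration for 60 min at 37C. Luciferin read by luminescence after detection reagent; normalized to 57uM sulphaphenazole as full inhibition.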
# [3] = target: Cytochrome P450 3A4 (Homo sapiens) (UniProt P08684); assay: qHTS Assay for Activators of Cytochrome P450 3A4 (AID 885); also: nearly all actives have a fitted effect of over 65% in size
# How it was run: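 Steps: enzyme/substrate mix dispensed; compound added, 10 min RT; NADPH regeneration solution added, 60 min RT; luciferin detection buffer stops reaction; 20 min later luminescence measured.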
# [4] = qHTS Assay for Identification of Small Molecule Agonists for Hypoxia Response Element Signaling Pathway (AID 914; active = well fitted activation curve with a large enough effect in the signal ratio, with a control signal flat, not every such curve was filed as active; the % refers to the signal ratio); conditions: ME-180 (cervical carcinoma) HRE-bla reporter, beta-lactamase ratio, CoCl2, 17 h; stronger effect = higher value
# How it was run: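 Cells were plated overnight, pin-dosed with compound in a titration series, co-stimulated with EC50 CoCl2 and incubated 17 hours at 37 degrees Celsius. CCF4 substrate was then loaded, and AC50 values came from the 460nm/530nm ratio.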
# [5] = target: Cytochrome P450 2C19 (Homo sapiens) (UniProt P33261); assay: qHTS Assay for Inhibitors and Substrates of Cytochrome P450 2C19 (AID 899); also: nearly all actives have a fitted effect of over 60% in size; also: potency is read from the fitted curve at half-maximal effect
# How it was run: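 5 nM human CYP2C19 with 10uM Luciferin-H EGE (at KM) in 50mM KPO4, compound preincubated 10 min at 37C, then NADPH regeneration for 60 min at 37C. Luciferin read by luminescence after detection reagent; normalized to 57uM ketoconazole as full inhibition.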
# Sequence of Cytochrome P450 2C19 (Homo sapiens) (P33261 whole entry, looked up): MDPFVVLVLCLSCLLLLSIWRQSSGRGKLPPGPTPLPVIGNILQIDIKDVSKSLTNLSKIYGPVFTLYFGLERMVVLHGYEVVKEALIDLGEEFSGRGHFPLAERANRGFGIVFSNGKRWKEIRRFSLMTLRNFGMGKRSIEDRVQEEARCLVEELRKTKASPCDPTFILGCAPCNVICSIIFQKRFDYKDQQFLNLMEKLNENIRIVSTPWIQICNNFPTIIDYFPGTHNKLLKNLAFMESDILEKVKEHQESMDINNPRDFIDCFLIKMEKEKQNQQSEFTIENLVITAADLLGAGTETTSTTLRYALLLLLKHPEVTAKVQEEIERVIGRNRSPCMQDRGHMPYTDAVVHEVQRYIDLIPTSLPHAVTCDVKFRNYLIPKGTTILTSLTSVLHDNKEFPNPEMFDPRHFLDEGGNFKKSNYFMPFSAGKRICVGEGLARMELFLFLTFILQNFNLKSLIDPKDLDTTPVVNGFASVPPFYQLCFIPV
# Sequence of Cytochrome P450 2C9 (Homo sapiens) (P11712 whole entry, looked up): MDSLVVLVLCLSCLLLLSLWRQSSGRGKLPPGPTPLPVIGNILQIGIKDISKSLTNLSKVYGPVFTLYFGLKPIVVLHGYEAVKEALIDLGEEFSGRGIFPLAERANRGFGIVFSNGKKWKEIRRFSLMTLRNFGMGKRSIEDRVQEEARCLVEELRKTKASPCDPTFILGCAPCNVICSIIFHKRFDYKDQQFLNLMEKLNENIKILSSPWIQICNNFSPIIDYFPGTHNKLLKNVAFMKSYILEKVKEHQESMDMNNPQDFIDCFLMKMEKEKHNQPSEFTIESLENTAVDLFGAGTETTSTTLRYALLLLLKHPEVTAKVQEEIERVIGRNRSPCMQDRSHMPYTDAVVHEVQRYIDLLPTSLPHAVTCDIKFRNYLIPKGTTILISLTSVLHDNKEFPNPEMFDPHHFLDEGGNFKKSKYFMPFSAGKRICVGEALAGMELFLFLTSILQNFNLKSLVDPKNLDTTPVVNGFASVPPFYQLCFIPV
# Sequence of Cytochrome P450 3A4 (Homo sapiens) (P08684 whole entry, looked up): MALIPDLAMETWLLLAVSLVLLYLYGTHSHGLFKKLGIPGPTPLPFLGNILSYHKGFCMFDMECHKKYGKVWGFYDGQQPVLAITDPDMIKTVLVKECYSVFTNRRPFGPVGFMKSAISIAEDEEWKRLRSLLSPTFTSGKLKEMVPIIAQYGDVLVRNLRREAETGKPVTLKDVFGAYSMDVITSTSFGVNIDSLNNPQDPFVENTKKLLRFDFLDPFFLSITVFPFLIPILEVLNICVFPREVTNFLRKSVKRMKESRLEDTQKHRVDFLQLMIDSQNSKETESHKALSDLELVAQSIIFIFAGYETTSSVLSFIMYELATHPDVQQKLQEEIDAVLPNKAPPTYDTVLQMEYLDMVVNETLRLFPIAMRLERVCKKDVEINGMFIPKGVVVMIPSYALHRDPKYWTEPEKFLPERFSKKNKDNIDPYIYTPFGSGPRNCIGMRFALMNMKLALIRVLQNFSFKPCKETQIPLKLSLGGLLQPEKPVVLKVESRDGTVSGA
structure (smiles),measurement,setting,value
CN(C)c1ccc(CNC(=O)[C@@]2(C)C=C[C@@H](Cc3ccccc3)N2C)cc1,Potency,[1],inactive
COC(=O)[C@@H]1CC[C@H](C)[C@@H](c2ccc(C)cc2)N1C(=O)c1ccc(/C=N\OC[C@@H](O)COCc2ccco2)cc1,Potency,[2],3.98 µM (active)
same,"activity change, positive = activation",[3],-58.1% [at 11.4 µM] (inactive)
same,activation,[4],9.82% (inactive)
OB(O)c1cc2ccccc2s1,Potency,[1],inactive
CC1Cc2c(-c3ccccc3)nc3c(c2CO1)CN(CCOc1ccccc1)CC3 (stereo unspecified),Potency,[2],inactive
same,"activity change, positive = activation",[3],-39% [at 11.4 µM] (inactive)
same,Potency,[5],inactive
CCCCc1nc2c(c3c1CC(C)OC3)CN(CCOc1ccccc1)CC2 (stereo unspecified),Potency,[2],inactive
same,"activity change, positive = activation",[3],-59.6% [at 11.4 µM] (inactive)
same,Potency,[5],inactive
O=C1CCCC=C1[C@H](CCc1ccccc1)OC(=O)c1ccc(Br)cc1,Potency,[2],3.16 µM (active)
same,"activity change, positive = activation",[3],-49.6% [at 11.4 µM] (inactive)
same,Potency,[5],1.58 µM (active)
COC(=O)[C@@H]1C[C@@]2(O)[C@@H](O)[C@@H](O)[C@@H](O)C[C@H]2N1Cc1ccc(C(F)(F)F)cc1,Potency,[1],inactive
OCC1OC(c2ccc3c(c2)OCO3)C=CC1Oc1ccc(C2CCCC2)cc1 (stereo unspecified),Potency,[2],inactive
same,"activity change, positive = activation",[3],-50.7% [at 11.4 µM] (inactive)
same,Potency,[5],inactive
CO[C@H]1COC(=O)C/C=C\[C@@H](C)COC(=O)[C@H]2CCCN2C(=O)C/C=C\[C@H]1C,Potency,[2],inactive
same,activation,[4],11.3% (inactive)
C#CCCCO/N=C1/[C@H]2O[C@@H]2[C@@H](O)[C@H]2[C@H]1CCn1c(=O)n(Cc3cc4c(cc3Cl)OCO4)c(=O)n12,Potency,[2],inactive
same,Potency,[5],inactive
CN(C)c1nc(N)c(C(=O)Nc2cccnc2)nc1Cl,Potency,[1],inactive
O=Cc1ccc(B(O)O)cc1,Potency,[1],inactive
CCN1C(C)=C(C(=O)OC)C(c2ccccc2)N2C(=O)[C@@]3(C(=O)OC)O[C@@]12C1C(=O)CCCC13 (stereo partly specified),Potency,[2],inactive
same,"activity change, positive = activation",[3],-36.9% [at 11.4 µM] (inactive)
same,Potency,[5],inactive
O=C(O)c1cc(C(F)(F)F)nc2c(C(F)(F)F)cccc12,Potency,[1],inactive
CC(C)Cn1c(N)c(C(=O)COC(=O)c2cc(C3CC3)nc3ccccc23)c(=O)n(C)c1=O,Potency,[1],inactive
O=C1CCC[C@@H](C(C(=O)OCc2ccccc2)C(=O)OCc2ccccc2)C1,Potency,[2],3.16 µM (active)
same,"activity change, positive = activation",[3],-39.2% [at 11.4 µM] (inactive)
same,activation,[4],-22.4% (inactive)
COc1ccc(-c2nc3c(c4c2CC(C)OC4)CN(CCC(C)C)CC3)cc1 (stereo unspecified),Potency,[2],inactive
same,"activity change, positive = activation",[3],-50.4% [at 11.4 µM] (inactive)
same,Potency,[5],inactive
C=CCC1(C)OC=Cc2nc3cc(Cl)c(Cl)cc3nc21 (stereo unspecified),Potency,[2],inactive
same,"activity change, positive = activation",[3],-59.2% [at 11.4 µM] (inactive)
same,Potency,[5],3.98 µM (active)
CC(C)CN1CCc2nc(-c3ccccc3)c3c(c2C1)COC(C)C3 (stereo unspecified),Potency,[2],inactive
same,"activity change, positive = activation",[3],-40.3% [at 11.4 µM] (inactive)
same,Potency,[5],inactive
OCC1OC(C#Cc2ccccc2)C=CC1O (stereo unspecified),Potency,[2],inactive
same,"activity change, positive = activation",[3],-40.9% [at 11.4 µM] (inactive) and -46.3% [at 11.4 µM] (inactive) and -31.2% [at 11.4 µM] (inactive)
same,Potency,[5],inactive and 631 nM (active)
COC(=O)c1ccc(C23CC4(C2)[C@H](CN(Cc2ccc(-c5ccccc5)cc2)[C@@H]4c2ccccc2)C3c2ccc(Cl)nc2)cc1 (stereo partly specified),Potency,[1],inactive
CCC1=C2CC[C@H]3C(=O)N(CC(=O)OC)C(=O)[C@H]3[C@H]2[C@@]2(Cc3ccccc3)C(=NCCc3c[nH]c4ccccc34)OC(=O)N2C1=O,Potency,[1],1.26 µM (active)
same,Potency,[3],inactive
CC(C)=CCC/C(C)=C\COc1c2ccoc2cc2oc(=O)ccc12,Potency,[1],0.794 µM (active)
same,Potency,[3],inactive
FC(F)(F)c1ccc(C2[C@H]3CN(CC4CCCCC4)[C@H](c4ccccc4)C34CC2(c2ccccc2)C4)cc1 (stereo partly specified),Potency,[1],inactive
CCCNC(=O)OC[C@@H]1O[C@H](c2ccccc2)C=C[C@@H]1Oc1ccc(OC)cc1,Potency,[1],3.98 µM (active)
same,"activity change, positive = activation",[3],-82.9% [at 11.4 µM] (inactive)
C#CCCCO/N=C1/C[C@@H](O)[C@@H](O)[C@@H]2[C@@H]3C(=O)N(Cc4ccccc4)C(=O)[C@H]3CC[C@H]12,Potency,[1],3.98 µM (active)
N#Cc1ccc(C23CC4(C2)[C@H](CN(Cc2ccc(-c5ccccc5)cc2)[C@@H]4c2ccccc2)C3c2ccc(Cl)nc2)cc1 (stereo partly specified),Potency,[1],inactive
CCC1=C2CC[C@H]3C(=O)N(C)C(=O)[C@H]3[C@H]2[C@@]2(C)C(=NCc3ccccc3)OC(=O)N2C1=O,Potency,[1],12.6 µM (active)
same,Potency,[3],inactive
